The values that follow come from PubChem BioAssay (NCI).

About 83,000 compounds went through this panel and 20% of them were active in at least one assay; those are over-represented in the sample as a whole.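 Negative percent growth values reflect cell death: -40 means 40% of the cells present at the start died, and -100 means all died.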 A number with no mark means an inactive call. Activity calls are given as the source filed them. The calls were made as follows: active = growth percent below 10; inactive = the rest.

Common to all, as to test: NCI-60 one-dose screen, 48 h (100 = growth as untreated, 0 = no growth, -100 = all killed)
In one test the test system is SR leukemia. To be noted: 10 µM unless noted.
The next test deals with RPMI-8226 leukemia. To be noted: 10 µM unless noted.
A further test deals with OVCAR-8 ovarian. Particulars: 10 µM unless noted.
The next test deals with OVCAR-5 ovarian. To be noted: 10 µM unless noted.
The next test has as its system OVCAR-4 ovarian. Particulars: 10 µM unless noted.
The test system of a further test is SK-OV-3 ovarian. To be noted: 10 µM unless noted.
A further test has as its system IGROV1 ovarian. To be noted: 10 µM unless noted.
A further test relates to OVCAR-3 ovarian. Particulars: 10 µM unless noted.
The test system of another test is HS 578T breast. Particulars: 10 µM.
For the next test, the system named is T-47D breast. Particulars: 10 µM unless noted.
In another test the test system is BT-549 breast. To be noted: 10 µM unless noted.
Another test concerns MDA-MB-435 melanoma. To be noted: 10 µM unless noted.
A further test relates to SW-620 colon. Particulars: 10 µM unless noted.
A further test relates to MCF7 breast. Particulars: 10 µM unless noted.
The next test relates to HCT-116 colon. To be noted: 10 µM unless noted.
Another test concerns HCC-2998 colon. Particulars: 10 µM unless noted.
A further test relates to KM12 colon. To be noted: 10 µM unless noted.

In the case of `Cc1cc(C)cc(Nc2cc(C)nc3nc(C(F)(F)F)nn23)c1`, the growth in the test with SR leukemia was 29.6%; in the test with RPMI-8226 leukemia, 40%; in the test on OVCAR-8 ovarian it was 17.5%; in the test on OVCAR-5 ovarian it was 63.3%; with OVCAR-4 ovarian, 37.3%; in the test on SK-OV-3 ovarian, 47.8%. The growth was 21.6% with IGROV1 ovarian; 8.97% (active) with OVCAR-3 ovarian; 71.7% in the test on HS 578T breast; 29.5% in the test with T-47D breast; 49% with BT-549 breast; 36.9% in the test on MDA-MB-435 melanoma. In addition, the growth is 35.2% with SW-620 colon; -11.7% (active) in the test with MCF7 breast; 19.2% with HCT-116 colon; 40.2% in the test on HCC-2998 colon; 25.7% in the test on KM12 colon.

For `CC(C)N1CCN(c2ccncc2S(=O)(=O)N2CCN(C)CC2)CC1`, the growth with SR leukemia was 93.5%; with RPMI-8226 leukemia, 102%; in the test on OVCAR-8 ovarian, 103%; with OVCAR-5 ovarian it was 96.9%; in the test with OVCAR-4 ovarian, 96.1%; in the test on SK-OV-3 ovarian, 103%. Also, the growth in the test with IGROV1 ovarian is 119%; in the test on OVCAR-3 ovarian, 110%; in the test on HS 578T breast, 105%; in the test with T-47D breast, 96.2%; in the test on BT-549 breast, 107%; in the test on MDA-MB-435 melanoma it was 101%. Besides, the growth with SW-620 colon is 105%; in the test with MCF7 breast, 94.1%; in the test with HCT-116 colon, 100%; in the test with HCC-2998 colon it was 106%; in the test with KM12 colon, 99.1%.

In the case of `COc1ccc(/C=C2\N=C(c3cccnc3)N(c3ccccc3)NC2=O)cc1`, the growth in the test with SR leukemia is 92.7%; in the test with RPMI-8226 leukemia, 68.5%; in the test with OVCAR-8 ovarian, 95.9%; with OVCAR-5 ovarian, 103%; in the test with OVCAR-4 ovarian, 99.7%; in the test on SK-OV-3 ovarian it was 130%. Besides, the growth is 115% with IGROV1 ovarian; 95.9% in the test on OVCAR-3 ovarian; 92% in the test with HS 578T breast; 90.2% in the test on T-47D breast; 94.3% in the test with BT-549 breast; 97.3% with MDA-MB-435 melanoma. Also, the growth with SW-620 colon was 92.3%; with MCF7 breast, 91.5%; with HCT-116 colon it was 97.1%; in the test with HCC-2998 colon, 99.7%; in the test on KM12 colon it was 95.3%.

`COc1cc(C2CC(c3ccc(Cl)cc3)=NN2C=O)ccc1OS(=O)(=O)c1ccc(C)cc1` (stereo unspecified): the growth was 99.8% in the test with SR leukemia; 82.4% in the test on RPMI-8226 leukemia; 90.3% in the test on OVCAR-8 ovarian; 87.2% in the test with OVCAR-5 ovarian; 112% with OVCAR-4 ovarian; 96.3% in the test with SK-OV-3 ovarian. For the same molecule, the growth in the test on IGROV1 ovarian was 94.4%; with OVCAR-3 ovarian, 102%; in the test on HS 578T breast, 86.8%; with T-47D breast it was 77%; in the test with BT-549 breast, 83.2%; with MDA-MB-435 melanoma it was 90.2%. In addition, the growth with SW-620 colon is 87.2%; with MCF7 breast, 78.9%; in the test on HCT-116 colon, 81.1%; in the test with HCC-2998 colon it was 104%; with KM12 colon, 93.4%.

For `Cc1nc2ccc(Nc3nc(NCCN4CCOCC4)nc(Nc4ccc(F)cc4)n3)cc2n1Cc1ccccc1`, the growth in the test on SR leukemia was 0.147% (active); in the test on RPMI-8226 leukemia, 3.11% (active); in the test on OVCAR-8 ovarian, 50.2%; with OVCAR-5 ovarian, 84.1%; with OVCAR-4 ovarian, 98.1%; in the test with SK-OV-3 ovarian, 79%. The growth in the test on IGROV1 ovarian was 69%; in the test on OVCAR-3 ovarian, 73.7%; with HS 578T breast, 40.6%; in the test with T-47D breast it was 53%; in the test with BT-549 breast it was 49.9%; in the test on MDA-MB-435 melanoma, 52.2%. Further, the growth with SW-620 colon was 42.4%; in the test with MCF7 breast, 33.6%; in the test with HCT-116 colon it was 27.9%; in the test on HCC-2998 colon it was 44.5%; with KM12 colon it was 43.4%.

Take `CCc1ccc(Nc2cc(C)c3ccc(O)cc3n2)cc1`: the growth with SR leukemia is 43.9%; in the test with RPMI-8226 leukemia, 29.9%; with OVCAR-8 ovarian, 80%; in the test with OVCAR-5 ovarian, 83.7%; in the test on OVCAR-4 ovarian, 75.7%; in the test on SK-OV-3 ovarian, 90.1%. Moreover, the growth was 53.8% in the test with IGROV1 ovarian; 81% in the test with OVCAR-3 ovarian; 87.6% with HS 578T breast; 55.3% in the test with T-47D breast; 88.3% with BT-549 breast; 28.5% with MDA-MB-435 melanoma. In addition, the growth in the test with SW-620 colon is 78.5%; in the test on MCF7 breast, 63.9%; in the test on HCT-116 colon, 56.8%; in the test on HCC-2998 colon, -59.8% (active); in the test with KM12 colon it was 53.9%.

`CCCCn1cnc(-c2cc(-c3ccccc3)cc(C(F)(F)F)c2)n1`: the growth is 89.5% with SR leukemia; 98.2% in the test with RPMI-8226 leukemia; 97.5% in the test on OVCAR-8 ovarian; 113% with OVCAR-5 ovarian; 106% in the test with OVCAR-4 ovarian; 105% with SK-OV-3 ovarian. Moreover, the growth with IGROV1 ovarian is 103%; in the test with OVCAR-3 ovarian, 103%; in the test on HS 578T breast, 101%; in the test on T-47D breast, 93.7%; in the test on BT-549 breast, 100%; in the test with MDA-MB-435 melanoma, 105%. In addition, the growth in the test on SW-620 colon was 96%; in the test on MCF7 breast, 99.6%; in the test on HCT-116 colon, 96.7%; in the test on HCC-2998 colon, 108%; in the test with KM12 colon it was 101%.

Consider `Cc1nc2ccc(Nc3nc(N4CCOCC4)nc(N4CCN(C)CC4)n3)cc2n1Cc1ccccc1`, for which the growth in the test on SR leukemia was 24.9%; with RPMI-8226 leukemia, 65.4%; in the test with OVCAR-8 ovarian it was 93.6%; in the test with OVCAR-5 ovarian, 101%; in the test with OVCAR-4 ovarian, 112%; in the test on SK-OV-3 ovarian it was 96.2%. Also, the growth with IGROV1 ovarian is 98.2%; with OVCAR-3 ovarian, 94.7%; in the test with HS 578T breast it was 69.3%; with T-47D breast it was 91.9%; in the test with BT-549 breast it was 66.1%; with MDA-MB-435 melanoma, 91%. The growth is 96.9% with SW-620 colon; 82.6% in the test with MCF7 breast; 71.3% in the test with HCT-116 colon; 96.3% in the test on HCC-2998 colon; 93.2% with KM12 colon.
